Reference: paper PMC4336329 (PLoS ONE, 2015)
Out of some 310,000 compounds screened, about 14,000 (4.5%) showed an effect of 50% or more. Effects have a minus sign here. Many of the other results were omitted from the sample, so strong results are more common in it than they were.

Biological target: human ether-à-go-go-related gene (hERG) potassium channel (human, UniProt Q12809)
Assay: primary screen, population patch clamp on CHO cells stably expressing hERG; higher = less effect of the substance
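Also: peak tail current of the secondary pulse compared with the same well before compound.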

Sequence of human ether-à-go-go-related gene (hERG) potassium channel (Q12809 whole entry, looked up): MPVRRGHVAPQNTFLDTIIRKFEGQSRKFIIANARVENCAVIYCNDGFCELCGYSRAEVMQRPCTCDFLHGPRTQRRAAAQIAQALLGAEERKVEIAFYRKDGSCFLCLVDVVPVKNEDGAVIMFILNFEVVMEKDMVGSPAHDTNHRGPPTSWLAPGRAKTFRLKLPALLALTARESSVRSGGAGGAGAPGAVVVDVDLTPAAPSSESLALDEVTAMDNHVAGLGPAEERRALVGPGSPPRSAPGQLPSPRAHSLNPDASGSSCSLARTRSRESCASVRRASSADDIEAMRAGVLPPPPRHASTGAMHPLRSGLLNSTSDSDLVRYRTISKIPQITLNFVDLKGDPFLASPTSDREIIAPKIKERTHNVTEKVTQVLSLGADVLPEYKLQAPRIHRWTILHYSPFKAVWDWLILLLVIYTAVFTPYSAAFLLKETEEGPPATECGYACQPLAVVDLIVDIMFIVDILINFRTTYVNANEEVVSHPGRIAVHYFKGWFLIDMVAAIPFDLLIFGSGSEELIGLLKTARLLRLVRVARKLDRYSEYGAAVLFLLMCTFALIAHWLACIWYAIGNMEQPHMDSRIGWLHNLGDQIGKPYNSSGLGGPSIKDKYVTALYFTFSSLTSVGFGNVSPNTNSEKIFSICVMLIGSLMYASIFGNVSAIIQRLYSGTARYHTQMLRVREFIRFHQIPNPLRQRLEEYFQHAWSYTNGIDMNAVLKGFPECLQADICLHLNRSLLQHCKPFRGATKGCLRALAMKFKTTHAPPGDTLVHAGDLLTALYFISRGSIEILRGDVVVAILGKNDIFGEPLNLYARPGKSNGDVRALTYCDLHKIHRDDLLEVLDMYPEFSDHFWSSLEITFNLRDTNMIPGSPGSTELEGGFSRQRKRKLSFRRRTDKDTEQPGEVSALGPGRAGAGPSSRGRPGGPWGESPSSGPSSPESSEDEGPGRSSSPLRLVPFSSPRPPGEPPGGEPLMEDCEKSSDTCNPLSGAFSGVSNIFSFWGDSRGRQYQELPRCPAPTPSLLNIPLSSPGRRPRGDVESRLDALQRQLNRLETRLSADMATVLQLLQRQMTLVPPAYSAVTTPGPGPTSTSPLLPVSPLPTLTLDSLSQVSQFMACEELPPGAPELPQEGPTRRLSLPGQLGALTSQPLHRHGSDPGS

Structure (SMILES)	hERG current change (%, negative = inhibition) at 10uM
CS(=O)(=O)N1CCN(C(=O)Cc2ccc([N+](=O)[O-])cc2)CC1	0.692%
CCCCNCCOCCOc1ccc(C)cc1Br.O=C(O)C(=O)O	-32.1%
Cc1cccc(N2CCN(c3cc(C)nc4nnnn34)CC2C)c1 (stereo not shown)	-53.1%
O=C(c1ccc(S(=O)(=O)NCc2ccco2)cc1)N1CCN(c2ccc(F)cc2)CC1	-31.5%
Cn1cccc1/C=C1\SC(=O)N(c2ccc(O)cc2)C1=O	0.777%
CN(CC(=O)Nc1ccc(Cl)c(Cl)c1)C1CCCCC1.O=C(O)C(=O)O	-7.28%
COc1ccc2c(c1)c(/C=C/c1cc[n+](C)cc1)cn2C.[I-]	12.9%
O=C(COC(=O)C1CCN(S(=O)(=O)c2cccs2)CC1)NCc1ccc(F)cc1	-49.7%
O=C(Cn1c(=O)n2ncnc2c2c3c(sc21)CCCC3)c1ccccc1	-20.1%
Clc1ccc(Cn2ncc3c(N4CCCCC4)ncnc32)cc1	-14.4%
CC(C)(C)c1ccc(C(=O)NCCC(=O)NCc2ccco2)cc1	-36.1%
COc1ccccc1N(C(C)=O)C1SC(=O)N(c2ccccc2)C1=O (stereo not shown)	14%
CC(C)CCN(C(=O)CNC(=O)c1cccs1)C(C(=O)NC1CCCCC1)c1cccnc1 (stereo not shown)	-36.4%
Cc1ccc(-c2nc(N)n(S(C)(=O)=O)n2)cc1	7.05%
O=C(CN(Cc1ccco1)C(=O)c1cc(=O)[nH]c2ccccc12)Nc1ccccc1Br	-53.5%
Cc1cc(-n2c(=O)c(C#N)cc3c(=O)n4cccc(C)c4nc32)no1	-65.1%
CCC(c1nnnn1Cc1ccc(F)cc1)N(CCCO)Cc1cc2cc3c(cc2[nH]c1=O)OCO3 (stereo not shown)	-17.5%
COc1cc(/C=C2/C(=O)ON=C2C)ccc1OCc1ccccc1F	2.22%
CCC(C)CCN1C(Nc2ccccc2)=NC[C@@H]1Cc1ccccc1 (stereo partly shown)	-59.6%
C=CCSc1nc2ccccc2[nH]1	25%
C=CCN1C(=O)/C(=C2/Sc3ccccc3N2C)SC1=Nc1c(C)n[nH]c1C	-3.99%
CCOC(=O)C1(CCCc2ccccc2)CCN(S(C)(=O)=O)CC1	-8.15%

Structure (SMILES)	hERG current change (%, negative = inhibition) at 10uM
Cc1ccc(OCc2cc(C(=O)NCc3cn4ccccc4n3)no2)cc1C	-38.7%
CC(CSc1nnnn1-c1ccccc1)Cn1c(N2CCN(C)CC2)nc2c1c(=O)[nH]c(=O)n2C (stereo not shown)	-43.6%
O=C(CN1C(=O)S/C(=C\c2ccc(Cl)cc2)C1=O)NCCCn1ccnc1	-68.2%
CC(C)c1cc(C(=O)O)n(-c2ccccc2)n1	12.1%
O=C(COC(=O)c1ccc(F)cc1F)NC1CC1	23%
O=C(Nc1cccc(Cl)c1)OC1CCCCc2cccnc21 (stereo not shown)	4.75%
CC(=O)Oc1ccc(N2C(=O)CCC2=O)cc1	16%
Cc1ccc2[nH]c(=O)c(C(c3nnnn3CCc3ccccc3)N3CCOCC3)cc2c1 (stereo not shown)	-10.5%
COc1ccc2oc(=O)c(C(=O)N3c4ccccc4CC3C)cc2c1 (stereo not shown)	-21.6%
O=S(=O)(NCc1cn2ccsc2n1)c1cccs1	15.6%
CC(C)NC(=O)Cn1nc(C(F)(F)F)c2c1CCC2	7.42%
CC(C)C(=O)N(Cc1ccc2c(c1)OCO2)Cc1ccccn1.Cl	-7.53%
CN(Cc1ccc(C#CCCO)cc1)CC1CCCN(CCc2ccc(Cl)cc2)C1 (stereo not shown)	-70.9%
Cc1ccccc1NC(=O)c1ccccc1NC(=O)c1ccccc1F	11.3%
CCCC(=O)Nc1nnc(-c2ccco2)s1	2.55%
COc1ccc(NC(=O)CCC(=O)N(Cc2ccc(OC)c(OC)c2)c2nccs2)cc1	13.5%
Cl.O=C(CCCN1CCc2[nH]c3ccc(F)cc3c2C1)c1ccc(F)cc1	-70.4%
O=C(NNC(=S)NCc1ccc(Cl)cc1)c1ccc2c(c1)OCO2	6.73%
CCCCCCCNC(=O)C1(CC2CC(c3cccc(Br)c3)=NO2)CCN(C(=O)OC(C)(C)C)CC1 (stereo not shown)	3.88%
CCOc1ccc(Oc2ccc(S(=O)(=O)N3CCOCC3)cc2NC(=O)C2=COCCO2)cc1	-41.9%
O=C(COC(=O)C1(c2ccc(F)cc2)CCCC1)NCc1ccco1	-2.02%
CN(C)S(=O)(=O)c1ccc(N=Cc2c(C(F)(F)F)[nH][nH]c2=O)cc1	23%

Structure (SMILES)	hERG current change (%, negative = inhibition) at 10uM
Nc1c(Cl)cc(C2=NCCn3c2c2ccc([N+](=O)[O-])cc2[n+]3[O-])cc1Cl	-54.8%
CCN(Cc1ccccc1)C(=O)Cn1cnc2c1c(=O)n(C)c(=O)n2C	-16.1%
O=C(Nc1nccs1)c1ccc(-c2ccc(Cl)cc2Cl)o1	25.5%
CCCCn1c2c(c(=O)n(C)c1=O)C(CC(=O)OCC(=O)Nc1cccc(C(F)(F)F)c1)C(=O)N2 (stereo not shown)	-5.56%
O=C1CC2(CCN(S(=O)(=O)c3ccccc3F)CC2)Oc2ccccc21	-84.6%
CCOC(=O)N1CCN(C(=O)COc2ccc(Br)cc2)CC1	-39.1%
N#CC1(NC(=O)COC(=O)C23CC4CC(CC(O)(C4)C2)C3)CCCCC1	4.38%
COc1ccc(NC(=O)CSCC(=O)N(C)CC(=O)Nc2c(C)cccc2C)cc1	-0.574%
CCc1cc(=O)[nH]c(SCCC(F)=C(F)F)n1	27.7%
COc1ccccc1N1CCN(C(=O)CSc2nc3ccccc3nc2N2CCCCC2)CC1	19%
CCCCc1ccc(NC(=O)C(=O)NCCN2CCN(C(=O)c3ccc([N+](=O)[O-])cc3)CC2)cc1	-22.4%
Cc1cccc(/C=N/N2CCN(c3ccccc3)CC2)c1	-4.38%
COc1ccc(C2(CNS(=O)(=O)c3ccccc3)CCOCC2)cc1	-4.62%
OCc1nc2ccccc2n1CCCCOc1ccccc1	0.828%
CCN(CC(=O)Nc1c(F)cccc1F)C(=O)CN1C(=O)NC2(CCCC2)C1=O	22.5%
Cc1ccc(-c2noc(CN3CCCCC3)n2)cc1	34.6%
CN(CC(=O)Nc1ccccc1Br)C(=O)c1cccn1C	16.2%
COc1ccc(CCN(Cc2cc3ccc(C)cc3[nH]c2=O)C(C)=O)cc1OC	-65.1%
Cl.O=C(Cc1ccc(Cl)cc1)NCCN1CCCC1	-21.9%
COc1ccc(C(=S)N2CCCC2)cc1OC	2.36%
O=C(CSc1nnc(Cc2cc(=O)[nH]c(=O)[nH]2)n1-c1ccc(Cl)cc1)NC1CCCC1	10.7%
O=C(NC1CC2CCCC(C1)N2Cc1ccc(F)cc1)c1ccc(F)cc1 (stereo not shown)	-70.8%

Structure (SMILES)	hERG current change (%, negative = inhibition) at 10uM
COc1ccc(CCN(C)Cc2c(O)ccc3ccccc23)cc1OC	-74%
Cc1cccc(NC(=O)[C@H](NC(=O)[C@@H]2Cc3ccccc3CN2)c2ccccc2)c1	-54.4%
Cc1ccc(S(=O)(=O)NCCC(=O)NCc2ccccn2)cc1	11.1%
CN1CCN(CC(=O)Nc2nc(-c3ccccc3)cs2)CC1	-40.4%
CCO[C@H]1OC(C(=O)O)=C[C@@H](C(C)(C)C)[C@@H]1CCCO	7.12%
O=C(c1cccn2c(=O)c3ccccc3nc12)N1CCC2(CC1)OCCO2	5.98%
CCN(CC)CCCSc1nc2ccccc2s1.O=C(O)C(=O)O	-31.9%
NCC(c1ccccc1Cl)c1c[nH]c2ccccc12 (stereo not shown)	12.8%
CC(C)N1CCN(Cc2ccc(OCc3ccccc3)cc2)CC1CCO (stereo not shown)	-51.6%
Cc1ccc(NC(=S)NCCN2CCOCC2)cc1C	-5.31%
O=C(c1cc([N+](=O)[O-])cc([N+](=O)[O-])c1)N1CCCc2ccccc21	-16.3%
O=C(CNS(=O)(=O)c1ccc(Br)cc1)OCc1cc(=O)n2cc(Br)ccc2n1	-26%
O=C(NC(=C(Cl)Cl)S(=O)(=O)c1ccc(Cl)cc1)c1ccccc1	3.23%
CCn1c(SCc2ccc(C(=O)Nc3cc(C)cc(C)c3)cc2)nnc1-c1ccncc1	-59.2%
CN(C)c1ccc(C=NCCc2ccc(S(N)(=O)=O)cc2)cc1	6.19%
O=[N+]([O-])c1ccc(N2CCOCC2)cn1	15.4%
CCCc1cc(=O)oc2cc(C)cc(OCC(=O)NCc3ccncc3)c12	-69.5%
Oc1ccc(C=NCCc2ccccc2)cc1	10.2%
CC1CC(=O)C2=C(C1)Nc1ccccc1N=C2 (stereo not shown)	-4.46%
CCNc1nc(SCC(=O)Nc2ccc(Cl)c(Cl)c2)nc(N(C)C)n1	14.8%
CC(=O)N1CCN(CC(O)Cn2c3ccccc3c3ccccc32)CC1 (stereo not shown)	7.81%
CC(C)(O)C#Cc1ccc(CN2CCC(CO)(CCc3ccccc3)CC2)cc1	-39.8%
